Inhibition of mean fluorescence and inhibition of percent positive cells data for 28 molecules are collected here from PubChem BioAssay AID1014 (NMMLSC, 2008).

The structures appear in SMILES notation. The source made the active and inactive calls. Rule as the data show it: active = inhibition of mean fluorescence above about 33%; inactive = the rest.

The test in a line: quorum sensing inhibitors in bacterial reporter, SAR follow-up, flow cytometry, SAR analogs (AID 1014).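 Also: Staphylococcus aureus RN6390 with RNAIII-GFP reporter stimulated by AIP; bacteria incubated with compound for 3 hours at 37 °C.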 The following applies: at 20 µM, stronger effect = higher value; inhibition of percent positive cells: flow cytometry fluorescence, measured here: percent reporter-positive cells. (In general: A flow cytometer gives signals particle by particle.)

Consider `Cc1ccc(NC(=O)CN2CCN(Cc3ccc4c(c3)OCO4)CC2)cc1`, for which the inhibition of mean fluorescence was -30.1% (inactive) and the inhibition of percent positive cells was -0.8%.

In the case of `O=C(Nc1ccc2c(c1)OCO2)C1CCN(Cc2cnn(-c3ccccc3)c2-n2cccc2)CC1`, the inhibition of mean fluorescence is -33.1% (inactive) and the inhibition of percent positive cells is -0.6%.

As for `CCOC(=O)c1c(COc2ccccc2)oc2ccc(O)cc12`, the inhibition of mean fluorescence is -1.1% (inactive) and the inhibition of percent positive cells was -0.9%.

Consider `COc1ccc(NC(=O)C(c2cc3c(cc2[N+](=O)[O-])OCO3)N2CCCCC2)cc1` (stereo unspecified), for which the inhibition of mean fluorescence is -14.1% (inactive) and the inhibition of percent positive cells was -1.6%.

As for `O=C(CN1CC(=O)Oc2ccccc21)Nc1ccc2c(c1)OCO2`, the inhibition of mean fluorescence was -25.8% (inactive) and the inhibition of percent positive cells is -0.2%.

As to `Cc1ccc(C)c(S(=O)(=O)c2n[nH]n3c2nc(=O)c2sccc23)c1`, the inhibition of mean fluorescence was 35.2% (active) and the inhibition of percent positive cells was 0%.

Take `Cc1ccc(Nc2nc3c(S(=O)(=O)c4ccccc4)nnn3c3ccccc23)cc1`: the inhibition of mean fluorescence was -19% (inactive) and the inhibition of percent positive cells came to 0.4%.

For the molecule `CCc1ccc(Nc2nc3c(S(=O)(=O)c4ccc(Br)cc4)nnn3c3ccccc23)cc1`, the inhibition of mean fluorescence was -16.7% (inactive) and the inhibition of percent positive cells amounted to 0%.

For the molecule `CC(C)c1ccc(NC(=O)C(c2cc3c(cc2[N+](=O)[O-])OCO3)N2CCCCC2)cc1` (stereo unspecified), the inhibition of mean fluorescence is 29% (inactive) and the inhibition of percent positive cells is -0.2%.

Regarding `CCc1ccc(S(=O)(=O)c2nnn3c2nc(Nc2ccc(OC)cc2)c2sccc23)cc1`, the inhibition of mean fluorescence was 5.8% (inactive) and the inhibition of percent positive cells is -0.5%.

In the case of `O=C(O)c1ccccc1Nc1cn2ncc([N+](=O)[O-])c2c(=O)[nH]1`, the inhibition of mean fluorescence was -1.7% (inactive) and the inhibition of percent positive cells is -0.3%.

For `Cc1ccc(Nc2ncccc2C(=O)O)cc1`, the inhibition of mean fluorescence was -7.8% (inactive) and the inhibition of percent positive cells is -1.3%.

Turning to `O=C(NCC(c1cccnc1)N1CCN(c2ccc(F)cc2)CC1)C1CCCCC1` (stereo unspecified), the inhibition of mean fluorescence was -37% (inactive) and the inhibition of percent positive cells came to 0.5%.

For the molecule `O=C(O)c1ccccc1Nc1c([N+](=O)[O-])c(=O)oc2ccccc12`, the inhibition of mean fluorescence was -23.2% (inactive) and the inhibition of percent positive cells was -1.7%.

As for `O=C(Nc1ccc2c(c1)OCO2)C(c1ccccc1)N1CCC2(CC1)OCCO2` (stereo unspecified), the inhibition of mean fluorescence is -2.7% (inactive) and the inhibition of percent positive cells is -0.2%.

Turning to `O=C(NCC(c1cccnc1)N1CCc2ccccc2C1)c1ccc(F)c(F)c1` (stereo unspecified), the inhibition of mean fluorescence was -6.4% (inactive) and the inhibition of percent positive cells was -0.1%.

Take `CC1CCCN(C(C(=O)Nc2ccc(C(C)C)cc2)c2cc3c(cc2[N+](=O)[O-])OCO3)C1` (stereo unspecified): the inhibition of mean fluorescence was 14.1% (inactive) and the inhibition of percent positive cells is -0.2%.

For the molecule `CC(C)c1ccc(NC(=O)C(c2cc3c(cc2[N+](=O)[O-])OCO3)N2CCC(Cc3ccccc3)CC2)cc1` (stereo unspecified), the inhibition of mean fluorescence is -12% (inactive) and the inhibition of percent positive cells is -0.4%.

As for `Cc1cccc(Nc2nc3c(S(=O)(=O)c4ccccc4)nnn3c3ccccc23)c1`, the inhibition of mean fluorescence is 3.1% (inactive) and the inhibition of percent positive cells is 0.2%.

`Cc1cc(C)cc(Nc2nc3c(S(=O)(=O)c4ccccc4)nnn3c3ccccc23)c1`: the inhibition of mean fluorescence was 0.4% (inactive) and the inhibition of percent positive cells was 0.1%.

As to `COc1ccc(C(=O)NCC(c2cccnc2)N2CCN(c3ccccc3F)CC2)cc1OC` (stereo unspecified), the inhibition of mean fluorescence was -7.3% (inactive) and the inhibition of percent positive cells was -1.8%.

Consider `CC(C)c1ccc(S(=O)(=O)c2nnn3c2nc(N)c2ccccc23)cc1`, for which the inhibition of mean fluorescence was 11.1% (inactive) and the inhibition of percent positive cells was 0.3%.

On to `COc1c(F)c(F)c(C(=O)O)c(Nc2ccccc2)c1F`, for which the inhibition of mean fluorescence is -23.9% (inactive) and the inhibition of percent positive cells is -2.3%.

In the case of `O=C(O)c1ccccc1Nc1nc(N2CCCC2)nc(N2CCCC2)n1`, the inhibition of mean fluorescence is 10.8% (inactive) and the inhibition of percent positive cells is -0.3%.

For the molecule `CC1CCN(C(=O)Cn2cc(SCC(=O)Nc3ccc4c(c3)OCO4)c3ccccc32)CC1`, the inhibition of mean fluorescence is -4.6% (inactive) and the inhibition of percent positive cells is -0.2%.

With `CCOC(=O)c1c(C)oc2cc(Br)c(O)c(Br)c12`, the inhibition of mean fluorescence is 55.9% (active) and the inhibition of percent positive cells was found to be 0.7%.

Turning to `COc1cccc(C(=O)NCC(c2cccnc2)N2CCN(c3ccccc3OC)CC2)c1` (stereo unspecified), the inhibition of mean fluorescence is 10.5% (inactive) and the inhibition of percent positive cells is -0.3%.

Regarding `N#Cc1c(NC(=O)COC(=O)c2c3c(nc4ccccc24)CCCC3)sc2c1CCCC2`, the inhibition of mean fluorescence was -13.5% (inactive) and the inhibition of percent positive cells was -0.1%.
